TEAD-YAP block – TEAD-YAP interaction inhibition, primary screen, TEAD-YAP interaction inhibitor project, luminescence, HEK-TIYL cells; TEAD-Gal4/YAP UAS-luciferase luminescence; inhibition, % at 9.12 µM; 640,000 compounds, 1.4% hits; AID 1259422, 2018; in the data active = inhibition above about 32%
MITF inh – MITF inhibitors, primary screen, biochemical, AlphaScreen, human; 650,000 compounds, 0.91% hits; Microphthalmia-associated transcription factor (Homo sapiens), O75030; AID 1259374, 2018; inhibition, % at 2.6 µM; AlphaScreen MITF homodimerization, bead proximity signal; in the data active = inhibition above about 50%
FBW7 activator – FBW7 E3 ligase activators, primary screen, biochemical, AlphaScreen, human. 650,000 compounds, 0.13% hits. AID 1259310, 2017. normalized activity (activation), % at 26.1 µM. AlphaScreen FBW7–phospho-cyclin E peptide binding, activator screen; in the data active = normalized activity above about 1.9%;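 note: purified mutant Fbw7 with reduced substrate affinity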
GPR151 ag – activators of human GPR151, primary screen, cell-based, PathHunter beta-arrestin, luminescence; activation, % at 11.2 µM; PathHunter beta-arrestin GPR151 cells; G-protein coupled receptor 151 (Homo sapiens), Q8TDV0; 650,000 compounds, 1% hits; in the data active = activation above about 4.9%
Target sequence (Q8TDV0 whole entry, looked up): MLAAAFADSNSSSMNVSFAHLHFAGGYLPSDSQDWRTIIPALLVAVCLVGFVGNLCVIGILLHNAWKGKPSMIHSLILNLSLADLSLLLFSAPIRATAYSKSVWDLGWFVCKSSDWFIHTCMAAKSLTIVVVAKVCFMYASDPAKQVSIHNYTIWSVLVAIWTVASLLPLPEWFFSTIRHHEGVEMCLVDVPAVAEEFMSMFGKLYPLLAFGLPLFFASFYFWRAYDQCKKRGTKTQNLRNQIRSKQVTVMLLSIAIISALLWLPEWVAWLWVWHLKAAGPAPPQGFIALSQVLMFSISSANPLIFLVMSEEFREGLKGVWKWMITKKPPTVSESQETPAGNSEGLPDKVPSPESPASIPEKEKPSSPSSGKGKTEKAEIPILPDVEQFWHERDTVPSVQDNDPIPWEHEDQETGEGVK
Numbers stand for hits; - = inactive; . = no result given. The list is not random: actives were taken first. Their share in the collection is about 3.5%.

SMILES	TEAD-YAP block	MITF inh	FBW7 activator	GPR151 ag
Cc1cc(C)nc(NC(c2ccco2)c2ccc3cccnc3c2O)n1 (stereo not given)	-	-	-	-
O=[N+]([O-])c1ccc2ncnc(N3CCN(Cc4ccccc4)CC3)c2c1	-	-	-	-
Cc1ccc(C)c(Nc2nc(NCCN(C)C)nc3nccnc23)c1	-	-	2.1	-
O=C(N/N=C\c1ccc(O)cc1O)c1cncc(Br)c1	-	79	-	-
Cc1nc2ncnn2c(C)c1CCC(=O)NC1CCCCC1	-	-	-	-
CC(C)C(=O)/C(=C/c1ccc(Cl)cc1Cl)n1cncn1	73	-	-	-
CC1CCCC(C)N1CCNc1nc2ccccc2c2nc(-c3cccnc3)nn12 (stereo not given)	81	-	-	-
Cc1ccc2c(c1)c(=O)c1ccccc1n2CCCC(=O)Nc1cccc(C(F)(F)F)c1	-	-	-	-
CCOc1c(Br)ccc2c1sc1nc[nH]c(=O)c12	-	-	-	-
Cc1ccc(N/C(N)=N/c2nc(CSc3nnc(C)s3)cc(=O)[nH]2)c(C)c1	44	-	-	-
Cc1cc(Br)c(S(=O)(=O)N2CCCCC2)cc1C	-	-	-	-
O=C1N[C@@H](Cc2ccccc2)C(=O)N2CCN(Cc3ccc(Cl)cc3)C[C@H]12	-	-	2.1	-
O=C(Nc1ccc(Oc2ccccc2)cc1)c1ccc(F)c(S(=O)(=O)N2CCCCC2)c1	36.7	-	-	-
Cc1ccc(C(C)C)c(OCC(N)=O)c1	-	-	-	-
Oc1c(C(Nc2cccc(Cl)c2)c2ccccn2)ccc2cccnc12 (stereo not given)	62	-	-	-
COc1ccc(-c2nc(CS(=O)CC(=O)NCC(OC)OC)c(C)o2)cc1 (stereo not given)	-	-	-	-
CC(=O)Nc1ccc(Nc2nc(Nc3nccc4ccccc34)nc3c2ncn3C(C)C)cc1	45	-	-	-
CCc1nnc(NC(=O)c2ccc(OC)cc2)s1	40	-	-	-
CCCCC[C@](C)(O)/C=C/[C@@H]1[C@@H](C/C=C\CCCC(=O)OC)[C@@H](O)C[C@H]1O	.	-	.	-
CC(O)CSc1nc2c(c(=O)[nH]c(=O)n2C)n1CC(O)COc1ccc(Cl)cc1 (stereo not given)	-	-	-	-
O=C(O)c1cc(-c2cccnc2)nc2ccc(Br)cc12	-	-	-	-
COc1cc(OC)cc(-c2cc3nc4c(c(NCc5cccnc5)n3n2)CCC4)c1	45	-	-	-
COc1ccc(-c2cc3nc(C)cc(N)n3n2)cc1	74	-	-	-
Cc1ccc2nc(Nc3cccc(C(=O)Nc4ccc(O)cc4)c3)nc(-c3ccccc3)c2c1	50	-	-	-
CCN(CC)S(=O)(=O)c1ccc(NC(=O)CCc2ccccc2)cc1	-	-	-	-
SMILES	TEAD-YAP block	MITF inh	FBW7 activator	GPR151 ag
Cc1cccc(Nc2nc(N3CCOCC3)c3ccccc3n2)c1	38	-	-	-
Nc1nc(Nc2ccncn2)nc2c1ncn2-c1ccsc1	38	-	16	-
Cc1ccc(Cl)cc1NC(=O)CN1C(=O)C2C3C=CC(C3)C2C1=O (stereo not given)	-	-	-	-
CCCCC(=O)NC(c1cccs1)c1ccc2ccccc2c1O (stereo not given)	-	-	-	-
NC(=O)c1c(NC(=O)c2ccc(Br)o2)sc2c1CCCCC2	85.2	-	-	-
Cc1nn(C)c(C)c1-c1nc(NC2CCN(Cc3ccccc3)CC2)c2ncn(C(C)C)c2n1	72.0	-	-	-
O=C(NCC1(CO)CC1)c1ccc(S(=O)(=O)N2CCCC2)cc1	-	-	-	-
CC(=O)Nc1cccc(Nc2nc(-c3ccccc3F)nc3ccccc23)c1	32.3	-	-	-
COc1cc(Nc2nc3ccc(C)cc3n3cnnc23)cc(OC)c1OC	33.9	-	-	-
c1cc(CCNc2nccn3c(-c4ccoc4)cnc23)ccn1	-	-	-	-
CC(=O)N1CCOc2cc(S(=O)(=O)N3CCC(C(N)=O)CC3)c(Cl)cc21	-	-	-	-
COc1cc(Nc2cc(Nc3ccccn3)nc(N)n2)cc(OC)c1OC	44	-	-	-
COc1ccc(/C(C#N)=C/c2ccc3c(c2)OCO3)cc1OC	37	-	-	-
CC1CN(c2ccccc2)CCN1Cc1nc(N2CCOCC2)c2ccc(Cl)cc2n1 (stereo not given)	-	-	-	-
CCOc1ccc(N(CC)S(=O)(=O)c2cccc3cccnc23)cc1	53	-	-	-
COc1ccc(C2Oc3c(cccc3OC)C=C2[N+](=O)[O-])cc1OC (stereo not given)	42.9	-	-	-
COc1cc(/C=N/NC(=O)c2cccc(N/N=C/c3ccc(O)c(OC)c3)c2)ccc1O	-	-	-	-
Cc1cnc(NC(=O)CN2CCC(O)(c3ccccn3)CC2)s1	-	-	-	-
COc1ccc(CN2CCNC(=O)C2CC(=O)NCc2ccccn2)cc1OC (stereo not given)	-	-	-	-
Cc1ccc(Oc2ccc(N(C)C(=O)Nc3cc(F)cc(F)c3)cc2)nn1	-	-	-	-
COc1cccc(-c2noc(-c3cc(Cl)ccc3OC)n2)c1	-	-	-	-
CCc1nc2sc(C(=O)c3ccc4c(c3)OCO4)c(N)c2cc1C	40.2	-	-	-
O=C(NCCCCCO)C(=O)Nc1ccc2c(c1)OCO2	-	-	-	-
CCN(CC)CCCn1c(-c2ccc(Cl)cc2)cn2c3ccccc3nc12	-	-	-	-
C=CCN1C(=O)CC(C(=O)OC)C12CCN(Cc1cc(OC)c(OC)cc1Cl)CC2 (stereo not given)	-	-	-	-
SMILES	TEAD-YAP block	MITF inh	FBW7 activator	GPR151 ag
O=[N+]([O-])c1cc2c(cc1C(O)c1nnc(-c3ccccc3)o1)OCO2 (stereo not given)	81	-	-	-
CCOc1cccc(/C=N/NC(=O)c2ccccc2O)c1O	88	-	-	-
Nc1c(Br)cc(O)c2c1C(=O)c1ccccc1C2=O	-	-	-	-
CCOc1ccc(CN2CCN(C(=O)c3ccccc3F)CC2)cc1	40	-	-	-
Cn1c(C(=O)O)c(CC(=O)Nc2ccc3c(c2)OCCO3)c2ccccc21	35	-	-	-
COC(=O)c1ccc(N2CCCCCC2)c(NS(=O)(=O)c2ccc(OC)cc2)c1	57	-	-	-
O=C(/C=C/c1ccco1)NC(=S)Nc1ccc(NC(=O)c2ccco2)cc1	69	-	-	-
COc1ccc(Cc2nnc(C3CCN(C(=O)Cn4cnc5ccccc54)CC3)s2)cc1	54	-	-	-
CCn1ccc(C(=O)N2CCC(Oc3nc4c(F)cc(F)cc4s3)CC2)n1	-	-	2.4	-

Compound activity from PubChem.
